For 37 molecules, Inhibition results are on record in ChEMBL document CHEMBL1157539, “Thousands of chemical starting points for antimalarial lead identification” (Nature, 2010).

Broadly, the Inhibition is the change of the read-out against control, counted positive when it falls. A high value points to a response far below the control.

The subject of the assay is Plasmodium falciparum. As to the kind of experiment: GSK_TCMDC: Inhibition of Plasmodium falciparum 3D7 in whole red blood cells, using parasite LDH activity as an index of growth. Test compounds present at 2uM. It counts as functional.
With `COc1ccc(CNC(=O)c2cnc3c(O)cccc3c2Nc2cccc(NC(=O)c3ccc(-c4ccccc4)cc3)c2)cc1.O=C(O)C(F)(F)F`, the Inhibition is 90%.

`CCCCCN1CCCC(CNS(=O)(=O)c2ccc(C(=O)Nc3ccc(C(F)(F)F)cc3)cc2)C1.O=C(O)C(F)(F)F` (configuration not stated) came in with an Inhibition of 94%.

With `CC(CN(C)C)C(=O)Nc1cccc(-c2cccc(-c3nc4ccccc4[nH]3)c2)c1` (configuration not stated), the Inhibition was determined as 94%.

The molecule `N#Cc1ccc(CN2CCCN(Cc3cccc(NC(=O)c4cc5ccccc5s4)c3)CC2)cc1.O=C(O)C(F)(F)F` showed an Inhibition of 97%.

In turn, `O=C(CC1NC(=O)c2ccccc21)Nc1ccc(-c2cccc(-c3nc4cc(C(F)(F)F)ccc4[nH]3)c2)cc1` (configuration not stated) yielded an Inhibition of 95%.

Molecule `O=C(Nc1cccc(CN2CCCN(Cc3ccc4c(c3)OCO4)CC2)c1)c1ccc(Cl)c(Cl)c1.O=C(O)C(F)(F)F` came in with an Inhibition of 92%.

Take `CCc1ccc(NC(=O)c2ccc(CN3CCCN(Cc4cccc(Cl)c4)CC3)cc2)cc1.O=C(O)C(F)(F)F`: the Inhibition turned out to be 84%.

`CC(C)CCNC(=O)C1Cc2c([nH]c3cc(Br)ccc23)C2(CCN(Cc3ccccc3)CC2)N1` (configuration not stated): the Inhibition is 96%.

As to `COc1ccc(F)cc1-c1ccc(C(=O)N2CCCN(c3ccc(C#N)cn3)CC2)cc1`, the Inhibition is recorded as 99%.

In the case of `CCC(=O)Nc1cc(=O)[nH]c2nc(-c3ccc(Cl)cc3)nn12`, the Inhibition turned out to be 84%.

The molecule `N#Cc1ccc(N2CCN(C(=O)c3cccc(-c4noc(C(F)(F)F)n4)c3)CC2)nc1` registered an Inhibition of 84%.

Molecule `CC(C)(C)c1ccc2[nH]c(-c3ccc(/C=C/C(=O)NCc4cccc(C(F)(F)F)c4)cc3)nc2c1` had an Inhibition of 93%.

Molecule `CCn1cc(-c2nc(-c3cc(OC)cc(OC)c3)no2)c(=O)c2ccccc21` gave an Inhibition of 89%.

Turning to `O=C(O)C(F)(F)F.O=C(c1cccs1)N(Cc1cccc(-c2ccc(CNCCc3ccccc3)cc2)c1)C1CCN(Cc2ccccc2)CC1`, the Inhibition was 95%.

`Cc1cc(Nc2cc(Cl)cc(Cl)c2)nc(N)n1` came in with an Inhibition of 94%.

`CCOc1cc(-c2nnc3[nH]c(=O)n(C)c(=O)c3n2)ccc1OC(C)C` had an Inhibition of 97%.

In the case of `CS(=O)(=O)O.FC(F)(F)COc1ccc(CNCCCCCCNCc2ccc(OCC(F)(F)F)c3ccccc23)c2ccccc12`, the Inhibition is 100%.

`COc1cc(F)c2ncc(F)c(CCN3C[C@H](CNCc4ccc5c(n4)NC(=O)CS5)[C@H](O)C3)c2c1.Cl` came in with an Inhibition of 91%.

In the case of `COc1nc2c(CCN3CCC(NCc4ccc5c(c4)NC(=O)CO5)CC3)c(Cl)cnc2cc1F.Cl`, the Inhibition was found to be 99%.

As for `O=C(Nc1ccc(Cl)cc1)N[C@H]1CCN(CCCCCNC(=O)C2CC2c2ccc(Cl)c(Cl)c2)C1` (some centres not stated), the Inhibition worked out at 96%.

`c1ccc(-c2cc3cccc(-c4nc5cnccc5[nH]4)c3o2)cc1` displayed an Inhibition of 100%.

In turn, `CC(C)COc1ccc(Cl)cc1Cc1ccc(-c2nc3cc(CCN4CCCC4)ccc3[nH]2)o1.Cl` displayed an Inhibition of 100%.

In turn, `NC(=O)c1cc(-c2ccccc2)cc2c(C3CCC(NCc4ccccc4)C3)c[nH]c12` (configuration not stated) came in with an Inhibition of 95%.

`CCOC(=O)c1c(C)noc1Nc1ccc(OC)cc1` had an Inhibition of 99%.

The molecule `C=CCn1c(Sc2ccc(C#N)c([N+](=O)[O-])c2)nnc1-c1cc(OC)cc(OC)c1` yielded an Inhibition of 96%.

In turn, `CCOc1cc(C(=O)Nc2ccccc2N2CCN(S(C)(=O)=O)CC2)cc(OCC)c1OCC` gave an Inhibition of 91%.

`Br.O=C(CNc1ccncc1)c1c[nH]c2ccccc12` came in with an Inhibition of 90%.

Consider `Oc1cccc(Nc2nc(NCc3ccco3)c3ccccc3n2)c1`, for which the Inhibition is on record as 100%.

`CN1CCN(c2ccnc3ccc(NC(=O)c4ccc(Cl)c(Cl)c4)cc23)CC1`: the Inhibition came out at 100%.

As to `CCN1CCC(NCc2ccc(-c3ccc(Cl)cc3)cc2)CC1`, the Inhibition is listed as 100%.

Take `CN(C)CCNC(=O)c1cccc(-c2cnc3ccc(NCc4ccc(Cl)c(Cl)c4)nn23)c1`: the Inhibition worked out at 100%.

In turn, `CS(=O)(=O)CCNCc1ccc(-c2cc3c(Nc4ccc(OCc5cccc(F)c5)c(Cl)c4)ncnc3s2)[nH]1` gave an Inhibition of 99%.

`COc1cccc(C(=O)Nc2ccc(S(=O)(=O)c3cc4c(cc3OC)CCN(C)CC4)cc2)c1` registered an Inhibition of 86%.

For the molecule `O=C(NC1CC1)c1ccc(N2CCOc3ccc(Cl)cc32)s1`, the Inhibition is listed as 94%.

With `CCOC(=O)c1ccc(NC(=O)NC2CCN(CCCCCNC(=O)/C=C/c3ccc(Cl)c(Cl)c3)C2)cc1` (configuration not stated), the Inhibition is given as 98%.

In the case of `Cl.N#Cc1ccc2c(c1)CCN(CCC1CCC(NC(=O)c3cc4ccc(Br)cc4[nH]3)CC1)C2` (configuration not stated), the Inhibition is recorded as 100%.

`O=C(O)C(F)(F)F.OCC1CCCCN1Cc1cccc(-c2cccc(-c3nc4ccccc4[nH]3)c2)c1` (configuration not stated) came in with an Inhibition of 95%.
